# According to PubChem BioAssay (NCATS):
# Inconclusive results are not listed. Entries that show only a call come without a potency. Active and inactive are the calls of the source. Calls follow the shape of the dose curve; as a rule, active = well fitted curve in the direction sought with a large enough effect; inconclusive = small, poorly fitted or top-dose-only effect, or another doubt; inactive = no such curve, though single readings can be large; an effect the other way counts as inactive or inconclusive.
# Experiments:
# [1] = molecular target: Calcium and integrin-binding protein 1 (Homo sapiens) (UniProt Q99828); assay: Primary qHTS for Identification of Calcium Integrin Binding Protein 1 (CIB1) Competitor (AID 1508620); conditions: CIB1-GST / FITC-alphaIIb peptide fluorescence polarization; series mostly up to 57.7 µM;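 also: GST tagged CIB1 binding a fluorescein labelled alphaIIb integrin peptide tracer; top concentration of the series differs between compounds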
# Calcium and integrin-binding protein 1 (Homo sapiens), sequence (Q99828 whole entry, looked up): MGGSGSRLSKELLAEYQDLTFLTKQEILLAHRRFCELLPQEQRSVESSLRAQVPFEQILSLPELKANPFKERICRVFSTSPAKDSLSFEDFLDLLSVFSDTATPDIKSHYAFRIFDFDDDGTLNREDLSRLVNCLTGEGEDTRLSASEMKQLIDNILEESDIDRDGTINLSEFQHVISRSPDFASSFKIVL
# Outline: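 Fluorescence polarization competition: GST-tagged CIB1 (1 uM final) preincubated with compound 15 min at room temperature, then FITC-labelled alphaIIb peptide (100 nM final) added. After 15 min at room temperature, polarization read at Ex 480/Em 540.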
# [2] = Primary qHTS for small molecule stabilizers of the endoplasmic reticulum resident proteome: Secreted ER Calcium Modulated Protein (SERCaMP) assay (AID 1508630); conditions: SH-SY5Y GLuc-SERCaMP (Gaussia luciferase released on ER calcium loss) secretion, thapsigargin, luminescence; series mostly up to 38.4 µM
# Outline: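 GLuc-SERCaMP-expressing SH-SY5Y cells, pretreated 16 h with compound, are challenged with thapsigargin to empty ER calcium stores; after 4 h, coelenterazine is added directly to the medium and luminescence is imaged.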
Structure (SMILES),Potency [1],Potency [2]
O=C1NC(=O)C(=Cc2ccc(-c3ccc(F)cc3)o2)S1,inactive,
CN(C)C1CCN(C(=O)c2ccc(NC(=O)Nc3nc(N4CCOCC4)nc(N4CCOCC4)n3)cc2)CC1,inactive,
O=C1c2c(O)cc(O)cc2O[C@H](c2cc(O)c(O)c(O)c2)[C@H]1O,inactive,inactive
O=C(NCc1ccccc1)c1csc(Nc2ccncn2)n1,inactive,
CN(C[C@@H]1COCCO1)S(=O)(=O)Nc1ccc2ccc3ncc(-c4cnn(C)c4)cc3c(=O)c2c1,inactive,
CC[C@]1(O)C[C@@H]2CN(CCc3c([nH]c4ccccc34)[C@@](C(=O)OC)(c3cc4c(cc3OC)N(C=O)[C@@H]3C45CCN4CC=C[C@](CC)([C@H]45)[C@@H](OC(C)=O)[C@]3(O)C(=O)OC)C2)C1 (stereo partly specified),inactive,
O=C1NC(=O)C(=Cc2ccc3nccnc3c2)S1,inactive,
CO[C@H]1C[C@@H]2CC[C@@H](C)[C@@](O)(O2)C(=O)C(=O)N2CCCC[C@@H]2C(=O)O[C@H]([C@H](C)C[C@@H]2CC[C@H](OP(C)(C)=O)[C@H](OC)C2)CC(=O)[C@H](C)C=C(C)[C@@H](O)[C@@H](OC)C(=O)[C@H](C)C[C@H](C)C=CC=CC=C1C,inactive,
CO[C@H]1C[C@@H]2CC[C@@H](C)[C@@](O)(O2)C(=O)C(=O)N2CCCC[C@@H]2C(=O)O[C@H]([C@H](C)C[C@@H]2CC[C@H](OCCO)[C@H](OC)C2)CC(=O)[C@H](C)C=C(C)[C@@H](O)[C@@H](OC)C(=O)[C@H](C)C[C@H](C)C=CC=CC=C1C,inactive,
C[C@@H]1CCN(C(=O)CC#N)C[C@H]1N(C)c1ncnc2[nH]ccc12,inactive,
